Values without a mark were called inactive. The source made the active and inactive calls. Calls come from the whole dose curve; as a rule, active = well fitted curve in the direction sought with a large enough effect in the repeat runs; inconclusive = weak or mixed curves; inactive = flat fitted curve, though single readings scatter.
Test: qHTS assay to test for compound auto fluorescence at 535 nm (green) in HepG2 cells (AID 720675)
Conditions: green autofluorescence 485/535 nm, 1 h; series mostly up to 91.3 µM; fluorescence, % of fluorescein control: at the top concentration
Description: National Center for Advancing Translational Sciences [NCATS]
NIH Chemical Genomics Center [NCGC]
U.S. Environmental Protection Agency [EPA]
National Institutes of Environmental Health Sciences [NIEHS]
National Toxicology Program [NTP]
U.S. Food and Drug Administration [FDA]
Compound auto fluorescence often interferes with screening of the compound library against various biological targets and signaling pathways. Some of these compounds may have fluorophoric properties. Such properties may interfere with the assay outputs resulting in false positives and/or negatives. To decrease such complications and ensure the compound activities are relevant in terms of biological response, the Tox21 10K compound library was screened for auto fluorescence.
From the fluorophores used as reporter signals in our screening assays, the auto fluorescence equivalencies of compounds against three fluorophores have been evaluated: Triamterene, Fluorescein and Rose Bengal sodium for blue, green and red fluorescence, respectively. The fluorescence intensities were measured using Excitation/Emission wavelengths at 405/460nm, 485/535nm and 540/590nm for blue, green and red labels, respectively. This assay includes the green fluorescence data.
Tox21 Assay Protocol Summary:
2,000 HepG2 cells in 5 uL of culture medium (MEM containing 10% FBS) per well were dispensed into black wall/clear bottom 1536-well plates using a Multidrop Combi Dispenser (ThermoFisher Scientific, Waltham, MA). The assay plates were incubated overnight at 37 C to allow cell attachment to the well bottom, followed by the transfer of 23 nL compound or DMSO vehicle by a pintool work station (Kalypsys , San Diego, CA). After the assay plates were incubated for 1 hr at 37 C and 5% CO2, fluorescence intensities in the assay plates were measured by an Envision (PerkinElmer, Shelton, CT) plate reader using three labels for measuring blue, green and red fluorescence at […] 460, 535 and 590 nm respectively.
% is set by controls: 0 for no effect and ±100 for the full control effect.

Row | Compound | fluorescence, % of fluorescein control | outcome
1 | CCOc1ccc(NC(=O)CC(C)=O)cc1 | -0.0511% | 
2 | CC[C@]12CCCN3CCc4c(n(c5ccccc45)C(=O)C1)[C@@H]32 | 0.0406% [at 18.6 µM] | 
3 | CC(C)NCC(O)COc1ccc(CC(N)=O)cc1 (stereo not given) | 0.0148% | 
4 | C#CCOC(=O)[C@@H](C)Oc1ccc(Oc2ncc(Cl)cc2F)cc1 | 0.059% | 
5 | Cc1cc(C)c(S(=O)(=O)O)cc1N=Nc1cc(S(=O)(=O)O)c2ccccc2c1O | -0.364% | 
6 | CCCCCCCCCO | -0.0087% | 
7 | CC(C)c1ccc2c(C(C)C)cc(C(C)C)c(S(=O)(=O)O)c2c1 | -0.012% [at 95.7 µM] | 
8 | Cc1cc(O)ccc1N | 1.87% | 
9 | CC(O)C1CCCCC1 (stereo not given) | -0.0775% | 
10 | c1ccc(-c2nc[nH]c2-c2ccccc2)cc1 | -0.0281% [at 46 µM] | 
11 | CC(C)(C)c1ccc(OCC2CO2)cc1 (stereo not given) | -0.0773% [at 95.7 µM] | 
12 | O=C(c1ccccc1)c1ccc2n1CCC2C(=O)O (stereo not given) |  | inactive
13 | CC(=O)OCCc1ccccc1 | -0.0569% | 
14 | COC(=O)C(C)=O | -0.175% | 
15 | O=C(CC(=O)c1ccccc1)c1ccccc1 | -0.0627% [at 95.7 µM] | 
16 | CCCCC(CC)COCCCN (stereo not given) | 0.0233% | 
17 | O=C(O)COC(=O)Cc1ccccc1Nc1c(Cl)cccc1Cl | -0.151% [at 18.6 µM] | 
18 | O=C(NS(=O)(=O)/C=C/c1cccs1)c1ccc(F)cc1Br | -0.0693% | 
19 | CCCCCC/C=C/C=O | -0.0266% | 
20 | NCc1ccccc1 | 0.0128% | 

Row | Compound | fluorescence, % of fluorescein control | outcome
21 | CC1(C)[C@H]2CC[C@]1(C)[C@H](O)C2 |  | inactive
22 | CC(=O)O[C@@H]1C(=O)O[C@@H]2[C@H]1OC(=O)[C@@H]2OC(C)=O | 0.0792% [at 46 µM] | 
23 | CCCCCCc1ccc(N)cc1 | 0.0542% | 
24 | Cn1sccc1=O | -0.0584% | 
25 | O=c1c2ccccc2nnn1CCl | 0.0003% | 
26 | O=CNc1ccccc1 | -0.107% | 
27 | CCN(CC)C(C)=O | -0.0101% [at 95.7 µM] | 
28 | CN(C)CC/C=C1\c2ccccc2COc2ccccc21 | -0.0122% [at 46 µM] | 
29 | O=S1(=O)N=C(O)c2ccccc21 | -0.0562% [at 46 µM] | 
30 | CCN(CC)CCNC(C(=O)OCCC(C)C)c1ccccc1 (stereo not given) | 0.0245% [at 46 µM] | 
31 | CC(C)(C)C(=O)OCOP(=O)(COCCn1cnc2c(N)ncnc21)OCOC(=O)C(C)(C)C | -0.0363% [at 46 µM] | 
32 | C=CC(C)(CCC=C(C)C)OC(=O)c1ccccc1 (stereo not given) | 0.187% | 
33 | C[C@H](CCC(=O)O)[C@H]1CC[C@H]2[C@@H]3[C@H](O)C[C@@H]4C[C@H](O)CC[C@]4(C)[C@H]3CC[C@]12C |  | inactive
34 | Oc1ccc(C(O)CNCCCCCCNCC(O)c2ccc(O)c(O)c2)cc1O (stereo not given) | 0.0053% [at 46 µM] | 
35 | O=C1[C@H](CC[C@H](O)c2ccc(F)cc2)[C@@H](c2ccc(O)cc2)N1c1ccc(F)cc1 | -0.127% [at 46 µM] | 
36 | CCCCCCCCCCCCCCCBr | -0.118% [at 46 µM] | 
37 | C1=Cc2ccccc2C1 | -0.21% | 
38 | C=CC[N+]1([C@H]2C[C@H]3[C@@H]4CC[C@H]5C[C@H](OC(C)=O)[C@@H](N6CCCCC6)C[C@]5(C)[C@H]4CC[C@]3(C)[C@H]2OC(=O)CC)CCCCC1 | 0.125% [at 46 µM] | 
39 | NC1CCN(c2nc3c(cc2F)c(=O)c(C(=O)O)cn3-c2ccc(F)cc2F)C1 (stereo not given) | -0.0418% [at 46 µM] | 
40 | Nc1ccc(C(=O)Nc2ccccc2N)cc1 | 0.0136% [at 46 µM] | 
